About 79,000 compounds went through this panel and 15% of them were active in at least one assay; those are over-represented in the sample as a whole. A number with no mark means an inactive call. Activity calls are given as the source filed them. Cut-off read from the data, not from the text of the source: active = growth inhibition above about 70%; inactive = the rest.
Experiment: NCI Yeast Anticancer Drug Screen. Data for the rad50 strain (AID 155);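 note: 0% = growth of vehicle-only cultures of the same strain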
Settings: S. cerevisiae rad50 strain growth inhibition; at 100.0 µM; active compounds read high
Procedure, shortened: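 Readout: growth inhibition relative to vehicle-treated cultures. Compound exposure was carried out in a genetically defined yeast strain deficient in DNA damage repair.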

Compound | growth inhibition
COc1ccc(/C=C2\CCc3ccccc3C2=O)cc1OC | 82% (active)
CC(=O)CC[N+](C)(C)C | -13%
O=C(O)[C@H]1[C@@H](C2CCCCC2)O[C@@H](C2CCCCC2)O[C@H]1C(F)(F)F | -2%
CN(NC(=O)/C(=C/C=C/c1ccccc1)NC(=O)c1ccccc1)C1=C(Cl)C(=O)[N+](c2ccccc2)=CC1 | 67%
CCCCOc1ccc(Nc2c3ccccc3nc3ccccc23)cc1 | 85% (active)
N#C/C(=C1C=C/C(=N\O)C(Cl)=C\1)c1ccccc1 | 14%
COc1ccc(C(=O)OCCc2ccccc2)cc1 | 9%
Cc1c2ccncc2c(C)c2c1oc1ccccc12 | 95% (active)
CCCC#CCOC(=O)c1cc([N+](=O)[O-])cc([N+](=O)[O-])c1 | 99% (active)
Nc1nc(Nc2ccccc2)nc(Nc2ccccc2)n1 | 93% (active)
COc1ccc(/C=C2\S/C(=N/Nc3nc(-c4ccccc4)cs3)NC2=O)cc1OC | 93% (active)
CC(O)CN1C(=O)c2cccc3cc([N+](=O)[O-])cc(c23)C1=O (stereo not given) | 91% (active)
Cn1c(COc2ccc(/C=N/NC(=O)CCC(=O)N/N=C/c3ccc(OCc4c[n+]5ccccc5n4C)cc3)cc2)c[n+]2ccccc12 | 97% (active)
COC1=C(N=[N+]=[N-])C(=O)c2ncccc2C1=O | 95% (active)
CCN(CC)c1ccc(N=Nc2cc(S(=O)(=O)O)ccc2O)c(O)c1 | -13%
O=C1C(C(O)(C(F)(F)F)C(F)(F)F)CCC1C(O)(C(F)(F)F)C(F)(F)F (stereo not given) | 30%
CN(C)CCNC(=O)c1cccc2nc3c(ccc4ccccc43)nc12 | 98% (active)
O=S(=O)(CCC[C@H]1[C@@H](CCOCc2ccccc2)C2CCCN1O2)c1ccccc1 (stereo not given in full) | 22%
CCC(C)/C(C)=N/NC(N)=O (stereo not given) | 0%
Nc1c([N+](=O)[O-])cc2c3c(cccc13)CC2 | 83% (active)
CC1=Cc2ccc(C)cc2C(=O)C1=O | 98% (active)
C=Cc1c(C)c(O)cc2c1-c1ccc(O)c(C)c1CC2 | 99% (active)
NCC(O)CSCc1ccc(Cl)cc1 (stereo not given) | 17%
C[n+]1c(-c2ccc(NC(=O)c3ccc(C(=O)Nc4ccc(-c5cn6ccccc6[n+]5C)cc4)cc3)cc2)cn2ccccc21 | 91% (active)
CNC(=O)OCc1c(COC(=O)NC)c(C)n(-c2ccc(Cl)c(Cl)c2)c1C | 97% (active)
[O-]c1c2cc(-[n+]3c(-c4ccccc4)cc(-c4ccccc4)cc3-c3ccccc3)cc1COCCOCCOCCOCCOC2 | 80% (active)
C[Si](C)(C)Cc1ccccc1C(=O)O | 98% (active)

Experiment: NCI Yeast Anticancer Drug Screen. Data for the mec2-1 strain (AID 157)
Settings: S. cerevisiae mec2-1 strain, at 1.2 µM, active compounds read high
Procedure, shortened: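 Yeast mec2-1 mutant treated with compound. Readout: growth inhibition vs vehicle controls.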

Compound | growth inhibition
COc1ccc(/C=C2\CCc3ccccc3C2=O)cc1OC | -36%
O=Cc1ccccc1B(O)O | 2%
CC(=O)CC[N+](C)(C)C | 4%
O=C(O)[C@H]1[C@@H](C2CCCCC2)O[C@@H](C2CCCCC2)O[C@H]1C(F)(F)F | 2%
CN(NC(=O)/C(=C/C=C/c1ccccc1)NC(=O)c1ccccc1)C1=C(Cl)C(=O)[N+](c2ccccc2)=CC1 | 0%
CCCCOc1ccc(Nc2c3ccccc3nc3ccccc23)cc1 | -24%
N#C/C(=C1C=C/C(=N\O)C(Cl)=C\1)c1ccccc1 | -1%
COc1ccc(C(=O)OCCc2ccccc2)cc1 | -1%
Cc1c2ccncc2c(C)c2c1oc1ccccc12 | 5%
CCCC#CCOC(=O)c1cc([N+](=O)[O-])cc([N+](=O)[O-])c1 | -2%
Nc1nc(Nc2ccccc2)nc(Nc2ccccc2)n1 | -1%
COc1ccc(/C=C2\S/C(=N/Nc3nc(-c4ccccc4)cs3)NC2=O)cc1OC | 82% (active)
CC(O)CN1C(=O)c2cccc3cc([N+](=O)[O-])cc(c23)C1=O (stereo not given) | -17%
Cn1c(COc2ccc(/C=N/NC(=O)CCC(=O)N/N=C/c3ccc(OCc4c[n+]5ccccc5n4C)cc3)cc2)c[n+]2ccccc12 | -2%
COC1=C(N=[N+]=[N-])C(=O)c2ncccc2C1=O | 6%
CCN(CC)c1ccc(N=Nc2cc(S(=O)(=O)O)ccc2O)c(O)c1 | -28%
O=C1C(C(O)(C(F)(F)F)C(F)(F)F)CCC1C(O)(C(F)(F)F)C(F)(F)F (stereo not given) | 7%
CN(C)CCNC(=O)c1cccc2nc3c(ccc4ccccc43)nc12 | -1%
O=S(=O)(CCC[C@H]1[C@@H](CCOCc2ccccc2)C2CCCN1O2)c1ccccc1 (stereo not given in full) | 4%
CCC(C)/C(C)=N/NC(N)=O (stereo not given) | -1%
Nc1c([N+](=O)[O-])cc2c3c(cccc13)CC2 | 4%
CC1=Cc2ccc(C)cc2C(=O)C1=O | 2%
C=Cc1c(C)c(O)cc2c1-c1ccc(O)c(C)c1CC2 | -19%
NCC(O)CSCc1ccc(Cl)cc1 (stereo not given) | -3%
C[n+]1c(-c2ccc(NC(=O)c3ccc(C(=O)Nc4ccc(-c5cn6ccccc6[n+]5C)cc4)cc3)cc2)cn2ccccc21 | 4%
CNC(=O)OCc1c(COC(=O)NC)c(C)n(-c2ccc(Cl)c(Cl)c2)c1C | -27%
[O-]c1c2cc(-[n+]3c(-c4ccccc4)cc(-c4ccccc4)cc3-c3ccccc3)cc1COCCOCCOCCOCCOC2 | -5%
C[Si](C)(C)Cc1ccccc1C(=O)O | 4%

From PubChem BioAssay (NCI)
